Measured values taken from PubChem BioAssay AID1159580 (chemical genetic matrix, 2015).
Where “and” joins values, the source holds several entries; their conditions need not be identical. Identical values can stand only once. Screen size: about 5,500 compounds; about 2,000 (36%) were called active. Roughly 18% stayed inconclusive and do not appear here. Rule as the data show it: active = normalized growth mostly below about 0.91 (no sharp cut-off); inconclusive = no clear call, values can overlap the other calls; inactive = mostly above about 0.92. The list shows a part of the results.

Test: chemical genetic growth profiling, strain panel (AID 1159580);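 also: tested at 20 µM; growth read once vehicle control cultures reached saturation at 30 °C; 1 = growth at the plate median or of vehicle wells; lower values mean less growth of the strain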
Conditions: S. cerevisiae deletion strains, growth OD

Measured: normalized growth

CC(=O)O[C@@H]1C2CC[C@@H]3C1(C[C@@H](O)[C@@]1(O)[C@@H](C[C@H](O)C1(C)C)[C@]3(C)O)C[C@@]2(C)O (stereo partly drawn)
inactive: locus YAL021C, strain ccr4, stronger effect = lower value 0.996 | locus YAL026C, strain drs2, stronger effect = lower value 0.984 | locus YAL030W, strain snc1, stronger effect = lower value 0.992 | locus YBL061C, strain skt5, stronger effect = lower value 1 | locus YBR009C, strain hhf1, stronger effect = lower value 0.99 | locus YBR021W, strain FUR4, stronger effect = lower value 1.02 | locus YBR023C, strain chs3, stronger effect = lower value 0.997 | locus YBR171W, strain sec66, stronger effect = lower value 0.979 | locus YBR229C, strain ROT2, stronger effect = lower value 0.958 | locus YBR231C, strain swc5, stronger effect = lower value 0.997 | locus YBR279W, strain paf1, stronger effect = lower value 1 | locus YCL011C, strain gbp2, stronger effect = lower value 0.985 | locus YCL016C, strain dcc1, stronger effect = lower value 0.987 | locus YCL029C, strain bik1, stronger effect = lower value 0.974 | locus YCL061C, strain MRC1, stronger effect = lower value 0.995 | locus YCL069W, strain vba3, stronger effect = lower value 0.989 | locus YCR088W, strain abp1, stronger effect = lower value 0.988 | locus YDL005C, strain med2, stronger effect = lower value 0.976 | locus YDL035C, strain GPR1, stronger effect = lower value 0.998 | locus YDL040C, strain nat1, stronger effect = lower value 0.986 | locus YDL074C, strain BRE1, stronger effect = lower value 1.07 | locus YDL101C, strain DUN1, stronger effect = lower value 0.988 | locus YDL134C, strain PPH21, stronger effect = lower value 1.05 | locus YDL185W, strain tfp1, stronger effect = lower value 0.992 | locus YDL192W, strain arf1, stronger effect = lower value 0.992 | locus YDR001C, strain nth1, stronger effect = lower value 0.996 | locus YDR069C, strain doa4, stronger effect = lower value 0.999 | locus YDR101C, strain arx1, stronger effect = lower value 0.976 | locus YDR137W, strain rgp1, stronger effect = lower value 0.922 | locus YDR159W, strain sac3, stronger effect = lower value 0.995 | locus YDR162C, strain NBP2, stronger effect = lower value 1.01 | locus YDR195W, strain ref2 0.962 | locus YDR297W, strain sur2, stronger effect = lower value 0.989 | locus YDR318W, strain mcm21, stronger effect = lower value 0.991 | locus YDR334W, strain swr1, stronger effect = lower value 0.957 | locus YDR335W, strain msn5, stronger effect = lower value 0.999 | locus YDR388W, stronger effect = lower value 0.996 | locus YDR392W, strain spt3, stronger effect = lower value 0.993 | locus YDR502C, strain sam2, stronger effect = lower value 1 | locus YEL003W, strain gim4, stronger effect = lower value 0.988 | locus YEL037C, strain rad23, stronger effect = lower value 0.997 | locus YEL061C, strain CIN8 (second series), stronger effect = lower value 0.99 | locus YER015W, strain faa2, stronger effect = lower value 0.997 | locus YER016W, strain bim1, stronger effect = lower value 0.985 | locus YER110C, stronger effect = lower value 0.96 | locus YER111C, strain swi4, stronger effect = lower value 0.998 | locus YER155C, strain BEM2 (second series), stronger effect = lower value 0.977 | locus YER155C, strain BEM2, stronger effect = lower value 0.997 | locus YER167W, strain BCK2, stronger effect = lower value 0.998 | locus YFR010W, strain ubp6, stronger effect = lower value 0.977 | locus YGL078C, strain dbp3, stronger effect = lower value 1 | locus YGL086W, strain mad1, stronger effect = lower value 1 | locus YGL167C, strain pmr1, stronger effect = lower value 0.998 | locus YGL173C, strain kem1, stronger effect = lower value 0.987 | locus YGL227W, strain vid30, stronger effect = lower value 0.998 | locus YGL240W, strain doc1, stronger effect = lower value 0.991 | locus YGL248W, strain PDE1, stronger effect = lower value 1.02 | locus YGL253W, strain hxk2, stronger effect = lower value 0.996 | locus YGR078C, strain PAC10, stronger effect = lower value 1.01 | locus YGR135W, strain pre9, stronger effect = lower value 1.05 | locus YGR252W, strain gcn5, stronger effect = lower value 1.08 | locus YHR013C, strain ard1, stronger effect = lower value 0.984 | locus YHR027C, strain rpn1, stronger effect = lower value 0.989 | locus YHR030C, strain SLT2, stronger effect = lower value 1 and 0.972 | locus YHR079C, strain IRE1 (second series), stronger effect = lower value 0.983 | locus YHR079C, strain IRE1, stronger effect = lower value 0.959 | locus YHR094C, strain hxt1, stronger effect = lower value 0.991 | locus YHR129C, strain ARP1, stronger effect = lower value 1.01 | locus YHR142W, strain chs7, stronger effect = lower value 0.997 | locus YHR200W, strain rpn10, stronger effect = lower value 0.995 | locus YIL066C, strain RNR3, stronger effect = lower value 1 | locus YIL073C, strain SPO22, stronger effect = lower value 1.08 | locus YIL125W, strain kgd1, stronger effect = lower value 0.971 | locus YIR030C, strain dcg1, stronger effect = lower value 0.993 | locus YJL092W, strain hpr5, stronger effect = lower value 0.985 | locus YJL095W, strain BCK1 (second series), stronger effect = lower value 0.996 | locus YJL095W, strain BCK1, stronger effect = lower value 1.06 and 0.981 | locus YJL115W, strain asf1, stronger effect = lower value 0.969 | locus YJL129C, strain trk1, stronger effect = lower value 0.992 | locus YJL134W, strain LCB3, stronger effect = lower value 0.99 | locus YJL154C, strain vps35, stronger effect = lower value 0.983 | locus YJL164C, strain tpk1, stronger effect = lower value 0.995 | locus YJL166W, strain qcr8, stronger effect = lower value 0.999 | locus YJL168C, strain set2, stronger effect = lower value 0.995 | locus YJL187C, strain SWE1 (second series), stronger effect = lower value 0.995 | locus YJL187C, strain SWE1, stronger effect = lower value 0.994 | locus YJR066W, strain TOR1, stronger effect = lower value 0.961 | locus YKL009W, strain mrt4, stronger effect = lower value 0.992 | locus YKL068W, stronger effect = lower value 0.988 | locus YKL085W, strain MDH1 (second series), stronger effect = lower value 0.999 | locus YKL085W, strain MDH1, stronger effect = lower value 0.999 | locus YKL160W, strain elf1, stronger effect = lower value 0.998 | locus YKL190W, strain CNB1, stronger effect = lower value 1.01 | locus YKR001C, strain vps1, stronger effect = lower value 0.997 | locus YKR026C, strain gcn3, stronger effect = lower value 0.987 | locus YKR091W, strain srl3, stronger effect = lower value 1 | locus YLL001W, strain dnm1, stronger effect = lower value 0.991 | locus YLL026W, stronger effect = lower value 0.993 | locus YLL041C, strain sdh2, stronger effect = lower value 0.989 | locus YLR027C, strain aat2, stronger effect = lower value 0.985 | locus YLR039C, strain RIC1, stronger effect = lower value 1.19 | locus YLR058C, strain SHM2, stronger effect = lower value 0.993 | locus YLR102C, strain apc9, stronger effect = lower value 0.999 | locus YLR113W, strain HOG1, stronger effect = lower value 0.987 | locus YLR221C, strain rsa3, stronger effect = lower value 0.992 | locus YLR258W, strain gsy2, stronger effect = lower value 0.983 | locus YLR262C, strain YPT6 (second series), stronger effect = lower value 1 | locus YLR268W, strain sec22, stronger effect = lower value 0.987 | locus YLR320W, strain mms22, stronger effect = lower value 1.01 | locus YLR342W, strain FKS1 (second series), stronger effect = lower value 0.986 | locus YLR342W, strain FKS1, stronger effect = lower value 1 | locus YLR357W, strain rsc2, stronger effect = lower value 0.995 | locus YLR370C, strain arc18, stronger effect = lower value 1 | locus YLR371W, strain rom2, stronger effect = lower value 1 | locus YLR384C, strain iki3, stronger effect = lower value 0.99 | locus YLR418C, strain cdc73, stronger effect = lower value 1.01 | locus YML016C, strain PPZ1, stronger effect = lower value 0.99 | locus YML032C, strain rad52, stronger effect = lower value 0.99 | locus YML120C, strain ndi1, stronger effect = lower value 0.994 | locus YML124C, strain tub3, stronger effect = lower value 1 | locus YMR058W, strain fet3, stronger effect = lower value 0.984 | locus YMR078C, strain ctf18, stronger effect = lower value 0.99 | locus YMR125W, strain sto1, stronger effect = lower value 0.981 | locus YMR129W, stronger effect = lower value 0.993 | locus YMR205C, strain PFK2, stronger effect = lower value 1.01 | locus YMR223W, strain ubp8, stronger effect = lower value 1.01 | locus YMR231W, strain pep5, stronger effect = lower value 0.993 | locus YMR263W, strain SAP30, stronger effect = lower value 0.991 | locus YMR307W, strain GAS1, stronger effect = lower value 1.16 | locus YNL067W, strain RPL9B, stronger effect = lower value 1.01 | locus YNL071W, strain lat1, stronger effect = lower value 0.981 | locus YNL153C, strain GIM3, stronger effect = lower value 0.994 | locus YNL183C, strain NPR1, stronger effect = lower value 0.952 | locus YNL209W, strain ssb2, stronger effect = lower value 0.987 | locus YNL233W, strain BNI4, stronger effect = lower value 1.05 | locus YNL248C, strain rpa49, stronger effect = lower value 0.98 | locus YNL250W, strain rad50, stronger effect = lower value 0.974 | locus YNL271C, strain bni1, stronger effect = lower value 1 | locus YNL298W, strain CLA4, stronger effect = lower value 0.992 | locus YNL307C, strain MCK1, stronger effect = lower value 0.99 | locus YNL322C, strain KRE1 (second series), stronger effect = lower value 0.99 | locus YNL322C, strain KRE1, stronger effect = lower value 0.992 | locus YNR049C, strain mso1, stronger effect = lower value 0.996 | locus YNR052C, strain pop2, stronger effect = lower value 1.01 | locus YOL006C, strain TOP1, stronger effect = lower value 1.16 | locus YOL012C, strain htz1 1.28 | locus YOL147C, strain pex11, stronger effect = lower value 1 | locus YOR001W, strain rrp6, stronger effect = lower value 0.987 | locus YOR061W, strain CKA2, stronger effect = lower value 0.985 | locus YOR069W, strain VPS5, stronger effect = lower value 1.01 | locus YOR070C, strain gyp1, stronger effect = lower value 0.985 | locus YOR080W, strain dia2, stronger effect = lower value 0.997 | locus YOR083W, strain WHI5, stronger effect = lower value 1 | locus YOR106W, strain vam3, stronger effect = lower value 0.985 | locus YOR136W, strain idh2, stronger effect = lower value 0.995 | locus YOR144C, strain elg1, stronger effect = lower value 0.994 | locus YOR184W, strain ser1, stronger effect = lower value 0.992 | locus YOR231W, strain MKK1, stronger effect = lower value 0.963 | locus YOR265W, strain rbl2, stronger effect = lower value 0.994 | locus YOR270C, strain vph1, stronger effect = lower value 0.984 | locus YOR290C, strain snf2, stronger effect = lower value 1 | locus YOR316C, strain cot1, stronger effect = lower value 0.987 | locus YPL051W, strain arl3, stronger effect = lower value 1.01 | locus YPL078C, strain atp4, stronger effect = lower value 0.996 | locus YPL106C, strain sse1, stronger effect = lower value 0.98 | locus YPL240C, strain hsp82, stronger effect = lower value 0.98 | locus YPL241C, strain CIN2, stronger effect = lower value 1.01 | locus YPL256C, strain CLN2, stronger effect = lower value 0.995 | locus YPR119W, strain clb2, stronger effect = lower value 0.992 | locus YPR141C, strain kar3, stronger effect = lower value 0.979 | locus YPR163C, strain tif3, stronger effect = lower value 1.01 | locus YPR167C, strain met16, stronger effect = lower value 1 | strain wtn01, stronger effect = lower value 0.985
